High-throughput results as filed in PubChem.
Marburg entry inh: Marburg virus entry inhibition | Marburg virus pseudotyped entry inhibition, cell reporter | 300,000 compounds, 1.8% hits | Potency, µM (top dose mostly 37.8 µM), without a hit: at the highest dose activity change, negative = inhibition, actives largely listed as inhibitors; calls by dose curve; tested in HEK293 cells; note: potency is the fitted concentration of half-maximal effect; % is set by controls: 0 for no effect and ±100 for the full control effect
CHX counter: counter-screen hit for Shiga toxin inhibitors, cycloheximide; cell reporter, cycloheximide protein synthesis inhibition counterscreen; 300,000 compounds, 12% hits; max response, %; in the data active = max response mostly above about 13%, no sharp cut-off; inactive = mostly below about 14%; note: read at 38.3 µM for the half of the compounds with a filed dose; 0% is about no effect
Vaccinia Venus: inhibitors of vaccinia virus (Venus reporter); Vaccinia virus Venus reporter expression, fluorescence; Potency, µM (series often up to 36.5 µM), for inactives: at the highest dose activity change, negative = inhibition, usual class: inhibitors; 330,000 compounds, 0.46% hits; AID 720580; calls by dose curve; tested in A549 cells; note: potency is the fitted concentration of half-maximal effect; % is set by controls: 0 for no effect and ±100 for the full control effect; nearly all actives have a fitted effect of over 30% in size
Shiga toxin inh: blocks Shiga toxin action in Vero cells. inhibition, % at 38.7 µM. Vero cells, Shiga toxin protein synthesis inhibition reporter. 290,000 compounds, 9.2% hits. AID 2315; in the data active = inhibition mostly above about 28%, no sharp cut-off; inactive = mostly below about 43%; note: 0% is about no effect
Lassa entry inh: Lassa virus entry inhibition; Lassa virus pseudotype entry inhibition, cell reporter; Potency, µM (highest dose often 37.9 µM), for inactives: top-dose activity change, negative = inhibition, most hits filed as inhibitors; 300,000 compounds, 1.2% hits; calls by dose curve; tested in HEK293 cells; note: potency is the fitted concentration of half-maximal effect; % is set by controls: 0 for no effect and ±100 for the full control effect; nearly all actives have a fitted effect of over 50% in size
VACV mCherry inh: inhibitors of vaccinia virus infection (mCherry reporter signal). Potency, µM (titrated, usually from 36.5 µM), for inactives: at the top dose activity change, negative = inhibition, actives largely listed as inhibitors. Vaccinia virus mCherry reporter infection, fluorescence. 310,000 compounds, 0.63% hits; calls by dose curve; tested in A549 cells; note: potency is the fitted concentration of half-maximal effect; % is set by controls: 0 for no effect and ±100 for the full control effect; nearly all actives have a fitted effect of over 35% in size
* = called active by the depositor; i = inactive; ? = inconclusive; · = no result shown; [ ] = dose if it differs, or a comment. The sample as a whole holds a higher share of hits than the screen did.

SMILES | Marburg entry inh | CHX counter | Vaccinia Venus | Shiga toxin inh | Lassa entry inh | VACV mCherry inh
CCN(CC)C(=O)CN(c1cc2c(cc1OC)oc1ccccc12)S(=O)(=O)c1ccccc1 | 10µM* | -2 | ? | 43 | ? | ·
O=C(Nc1ccc(NC(=O)C2CC2)nc1)c1cccnc1 | 13%[46.1 µM] | 8 | -4% | 13 | -1% | -15%
O=C(N/N=C/c1ccccc1)c1[nH]ncc1Br | ? | 44* | 0% | 110* | -14% | 1%
CN(C)c1ccc(/C=C2\C=Cc3ccccc32)cc1Cl | · | · | -16% | · | · | -15%
CCOC(=O)c1ccc2c(c1)sc1nc(-c3ccc(OCC)cc3)cn12 | ? | · | -17% | · | · | -2%
CCOC(=O)c1sc(NC(=O)C(C)Oc2ccc(OC)cc2)c(C(=O)OCC)c1C (configuration not stated) | · | · | -13% | · | 7%[46.1 µM] | i
O=C(Nc1ccc(N2CCOCC2)cc1)c1cccc(S(=O)(=O)N2CCCCCC2)c1 | · | 4 | · | 29 | · | ·
COc1ccc2oc(C(=O)NCCc3ccccc3)c(C)c2c1 | ? | · | 2% | · | 0.89µM* | i
CC(=O)c1cccc(NC(=O)c2c(C)nn(-c3ccccc3)c2Cl)c1 | 2% | 9 | -9% | 16 | 3% | -11%
NC(=O)c1ccccc1OCC(=O)Nc1ccc2c(c1)OCCO2 | ? | · | -6% | · | -30%[46.1 µM] | -5%
CC(C)(C)c1nnc(N/N=C/c2cc(Br)ccc2O)n(N)c1=O | ? | -5 | ? | -9 | ? | 2.5µM*
O=C(Cc1cccc(F)c1)NO | · | · | -12% | · | · | -10%
COc1cccc2cc(-c3nc4ccccc4o3)c(=O)oc12 | 1%[46.1 µM] | 45* | -18% | 106* | ? | -14%
Cn1cc(C(=O)NCN2CCCCC2)c2ccccc21 | -2% | -4 | -12% | -7 | 25% | ·
O=C(CCn1cnnn1)NC1CCCN(Cc2ccccc2F)C1 (configuration not stated) | 8% | -3 | -16% | -13 | -8% | i
COc1ccc(-c2noc(C3CCCN(C(=O)c4ccccc4OC)C3)n2)cc1OC (configuration not stated) | ? | 23* | · | 29 | -2% | ·
COc1ccc2nc(N/C(N)=N/C(=S)Nc3ccccc3)nc(C)c2c1 | ? | 24* | -18% | 69* | -2% | -30%
Cc1ccccc1C(=O)NCCNC(=O)c1ccco1 | 5%[46.1 µM] | 1 | -26% | 1 | 2% | 12%
COc1ccc(COC(=O)N/N=C(\C)CC(=O)NCc2ccc(Cl)cc2)cc1 | 11%[46.1 µM] | 8 | -4% | -15 | ? | -6%
CC(C)(C)c1csc(NC(=O)c2ccc3nccnc3c2)n1 | ? | 63* | -20% | 80* | -4% | ·
Cc1cccc(-n2ncc(C(=O)N3CCN(Cc4ccccc4)CC3)c2C2CCN(C(=O)OC(C)(C)C)CC2)c1 | · | · | -16% | · | ? | -24%
CC(=O)OC1CCC2(C)C(CCC3C4CC=C(C(C)=O)C4(C)OC(=O)CC32)C1 (configuration not stated) | · | · | 11µM* | · | · | ?
Cc1ccc2c(C)c(C(=O)Nc3ccc(S(=O)(=O)Nc4onc(C)c4C)cc3)oc2c1 | 5%[46.1 µM] | 55* | 9% | 89* | -11%[46.1 µM] | -5%
Cc1cc(NCCCN2CCOCC2)n2ncc(-c3ccccc3)c2n1 | ? | 56* | ? | 78* | 1% | ·
O=C(N/N=C/c1cc(Br)cs1)c1ccc2c(c1)OCCO2 | ? | 37* | -26% | 68* | ? | ?
SMILES | Marburg entry inh | CHX counter | Vaccinia Venus | Shiga toxin inh | Lassa entry inh | VACV mCherry inh
CC(/C=N/n1c(C2CCCCC2)n[nH]c1=S)=C\c1ccccc1 | ? | -3 | · | -9 | 18µM* | ·
COc1cccc(NC(=O)c2ccc(CN3CCc4ccccc4C3)cc2)c1 | · | 12 | · | 43 | · | ·
CC(C)(C)c1ccc(C(=O)CCCN2CCC(OC(c3ccccc3)c3ccccc3)CC2)cc1 | ? | · | · | · | 5.2µM* | ·
Cc1cc(C(=O)Nc2ccccc2-c2nc(CNC(=O)c3cc4ccccc4cn3)c(C)o2)c(C)o1 | · | · | 7% | · | · | -8%
O=C(Nc1ccccc1)Nc1nc(-c2ccccc2)cs1 | · | 45* | · | 39 | · | ·
CCN1C(=NCC(C)C)N[C@H](c2ccccc2)[C@H](C(=O)OC)[C@H]1C | 8%[14.2 µM] | · | · | · | -14%[14.3 µM] | ·
O=C(O)c1ccc2nc(-c3ccccc3)sc2c1 | 1.5µM* | 20 | -6% | 23 | 2.2µM* | -20%
